Results as given in the supplement of paper PMC3545927.
Some of the results follow. The hit rate among all sequences tested is not known here.

Target: furin, P09958
Test: furin cleavage Z-score vs untreated control; higher = more cleavage, active = 3.5 or more, inactive = 1 or less, 8 variable residues between constant flanks
Procedure, shortened: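 Read counts from sequencing released DNA gave abundance for each bead-bound 8-mer peptide–cDNA fusion cut by purified furin over 7.5, 15 or 30 min. The cleavage Z-score compares log counts with furin-free reactions after lowess adjustment and median absolute deviation scaling.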
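Further: purified furin at 1:10 enzyme:substrate in 50 mM HEPES pH 7.5.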

Sequence of furin, P09958 (P09958 whole entry): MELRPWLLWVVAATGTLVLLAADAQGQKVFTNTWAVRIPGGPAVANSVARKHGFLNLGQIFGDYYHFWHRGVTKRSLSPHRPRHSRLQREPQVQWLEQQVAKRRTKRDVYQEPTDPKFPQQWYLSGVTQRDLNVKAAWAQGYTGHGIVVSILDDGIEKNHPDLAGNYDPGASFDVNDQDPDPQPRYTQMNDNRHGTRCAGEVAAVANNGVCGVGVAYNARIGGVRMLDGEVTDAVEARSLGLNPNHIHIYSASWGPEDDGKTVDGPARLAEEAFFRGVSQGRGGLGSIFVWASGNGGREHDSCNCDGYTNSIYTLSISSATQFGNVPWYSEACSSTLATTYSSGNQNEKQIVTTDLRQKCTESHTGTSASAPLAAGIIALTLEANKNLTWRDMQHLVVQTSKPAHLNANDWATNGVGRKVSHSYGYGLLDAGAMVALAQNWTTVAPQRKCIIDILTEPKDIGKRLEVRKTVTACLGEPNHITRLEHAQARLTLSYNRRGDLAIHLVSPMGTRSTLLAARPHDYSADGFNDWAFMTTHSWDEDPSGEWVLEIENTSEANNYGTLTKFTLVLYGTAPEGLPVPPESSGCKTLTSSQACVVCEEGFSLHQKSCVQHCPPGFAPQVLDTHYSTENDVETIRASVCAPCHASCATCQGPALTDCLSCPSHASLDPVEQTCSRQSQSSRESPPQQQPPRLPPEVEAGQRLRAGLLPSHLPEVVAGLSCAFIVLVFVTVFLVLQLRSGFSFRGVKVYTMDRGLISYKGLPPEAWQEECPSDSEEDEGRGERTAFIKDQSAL

Row | Sequence | furin cleavage Z-score (7.5 min) | furin cleavage Z-score (15 min) | furin cleavage Z-score (30 min)
1 | CARAAVCTRGAGNASASA [HC751] | 0.0348 (inactive) | -0.103 (inactive) | -0.127 (inactive)
2 | CAISWCLWWLAGNASASA [HC580] | -1.57 (inactive) | -0.298 (inactive) | -1.76 (inactive)
3 | CARRIRPTHPAGNASASA [FS-3048] | -1.48 (inactive) | -0.376 (inactive) | -2.07 (inactive)
4 | CAPCTTPCSGAGNASASA [HC1959] | -0.283 (inactive) | -0.0949 (inactive) | 0.269 (inactive)
5 | CARFRRQQWKAGNASASA [FS-2416] | -0.28 (inactive) | -0.542 (inactive) | -0.363 (inactive)
6 | CATVTESDIRAGNASASA [HC1484] | -1.23 (inactive) | -2.19 (inactive) | -1.8 (inactive)
7 | CARFRRLWPCAGNASASA [FS-1705] | -0.433 (inactive) | -0.574 (inactive) | 0.464 (inactive)
8 | CARTRRQDIRAGNASASA [FS-2836] | 3.19 | 3.96 (active) | 4.46 (active)
9 | CAREERSWFRAGNASASA [FS-2910] | 1.59 | -0.354 (inactive) | -1.01 (inactive)
10 | CARHPRSPPRAGNASASA [FS-2679] | 2.12 | 2.59 | 4.01 (active)
11 | CARFRRQDIRAGNASASA [FS-2664] | 2.04 | 2.56 | 4.18 (active)
12 | CASPPVPPPRAGNASASA [HC1321] | 0.641 (inactive) | 2.74 | 1.49
13 | CADQMEECSQAGNASASA [HC1822] | -1.95 (inactive) | 0.171 (inactive) | 0.415 (inactive)
14 | CAVQCCSMSYAGNASASA [HC2022] | -0.966 (inactive) | 0.322 (inactive) | 0.723 (inactive)
15 | CADLCGSVFLAGNASASA [HC300] | -2.25 (inactive) | -0.764 (inactive) | -0.906 (inactive)
16 | CASDGSWSTVAGNASASA [HC1361] | 1.87 | 1.47 | 0.994 (inactive)
17 | CARWKRPAFTAGNASASA [FS-1806] | -0.259 (inactive) | 0.293 (inactive) | -0.665 (inactive)
18 | CARWKRPIDLAGNASASA [FS-3131] | -0.222 (inactive) | 0.7 (inactive) | 0.99 (inactive)
19 | CARWKRNLDFAGNASASA [FS-2199] | 6.47 (active) | 7.97 (active) | 10.7 (active)
20 | CARWKRGLDWAGNASASA [FS-3214] | 7.21 (active) | 8.26 (active) | 10.3 (active)
21 | CARAKRQKDFAGNASASA [FS-2885] | 3.42 | 4.84 (active) | 4.86 (active)
22 | CALHTPGCVPAGNASASA [HC271] | -1.15 (inactive) | -0.17 (inactive) | 0.0406 (inactive)

Row | Sequence | furin cleavage Z-score (7.5 min) | furin cleavage Z-score (15 min) | furin cleavage Z-score (30 min)
23 | CAWIWFCLLLAGNASASA [HC1656] | -0.725 (inactive) | -0.337 (inactive) | -0.583 (inactive)
24 | CAKWSRHRRMAGNASASA [FS-175] | 11.5 (active) | 12.9 (active) | 11.2 (active)
25 | CACWPRHRRVAGNASASA [FS-1314] | 0.553 (inactive) | 1.38 | 2.27
26 | CASQSRIRRMAGNASASA [FS-504] | 9.85 (active) | 9.09 (active) | 8.46 (active)
27 | CAMRLRIRRMAGNASASA [FS-1601] | 10.1 (active) | 8.78 (active) | 9.1 (active)
28 | CATQRRGRTGAGNASASA [HC903] | -0.796 (inactive) | -0.169 (inactive) | -0.351 (inactive)
29 | CATQSRIRRMAGNASASA [FS-511] | 5.23 (active) | 7.4 (active) | 6.25 (active)
30 | CAMRAFQRRMAGNASASA [FS-276] | -1.44 (inactive) | -1.21 (inactive) | -0.935 (inactive)
31 | CANIEEVALSAGNASASA [HC841] | 0.342 (inactive) | 0.83 (inactive) | -1.19 (inactive)
32 | CAIKKRFQTTAGNASASA [FS-1881] | -0.863 (inactive) | -1.06 (inactive) | -0.368 (inactive)
33 | CAFYLRRRRRAGNASASA [FS-527] | 2.84 | 3.02 | 3.78 (active)
34 | CAIKKRRRRRAGNASASA [FS-33] | 7.42 (active) | 7.44 (active) | 6.1 (active)
35 | CASMVGNWAKAGNASASA [HC342] | 1.34 | 0.0553 (inactive) | 0.702 (inactive)
36 | CASKPCSAHLAGNASASA [HC2494] | 1.46 | 0.933 (inactive) | 0.45 (inactive)
37 | CAARGRGGRDAGNASASA [FS-978] | 0.0621 (inactive) | -0.261 (inactive) | -0.608 (inactive)
38 | CAARPRRARQAGNASASA [FS-1585] | 9.65 (active) | 12 (active) | 7.48 (active)
39 | CAARARLPRDAGNASASA [FS-1185] | 9.09 (active) | 9.62 (active) | 6.75 (active)
40 | CASQARLGRIAGNASASA [FS-301] | -1.06 (inactive) | -0.739 (inactive) | -0.311 (inactive)
41 | CAACPRRARGAGNASASA [FS-1297] | -0.34 (inactive) | -0.615 (inactive) | -0.259 (inactive)
42 | CAARARLGRQAGNASASA [FS-400] | 5.77 (active) | 6.39 (active) | 5.75 (active)
43 | CATRARLSRPAGNASASA [FS-1098] | -0.0765 (inactive) | -0.0832 (inactive) | -0.467 (inactive)
